{"source": "PubChem BioAssay (NCATS)", "note": "Records with an inconclusive call do not appear. The source made the active and inactive calls. Calls follow the shape of the dose curve; as a rule, active = well fitted cell-killing curve with a large enough effect; inconclusive = small, poorly fitted or top-dose-only effect, or effect the other way; inactive = flat fitted curve, though single readings scatter. % is scaled to controls: 0 for no effect and ±100 for the full control effect."}
{"system": "Tov112D", "assay": "Primary qHTS to identify gynecologic anti-cancer compounds using libraries of approved drugs and bioactive compounds (AID 1345084); also: nearly all actives have a fitted effect of over 55% in size", "conditions": "Gynecologic cancer cell panel viability, ATPlite luminescence, 48 h; series mostly up to 57.5 µM; activity change, negative = cytotoxicity: at the top concentration", "procedure,_shortened": "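Cells, 1,000 per well, plated 16 h, then exposed 48 h at 37 C to compounds. Viability by ATPlite luminescence after 15 min at room temperature.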"}
{"smiles": "CCNC(=O)CC1N=C(c2ccc(Cl)cc2)c2cc(OC)ccc2-n2c(C)nnc21", "note": "(stereo unspecified)", "activity change, negative = cytotoxicity": "6.32% (inactive)"}
{"smiles": "Cc1ccccc1-n1c(Cn2cnc3c(N)ncnc32)nc2cccc(C)c2c1=O", "activity change, negative = cytotoxicity": "-2.3% (inactive)"}
{"smiles": "Cc1ccc(Cl)c(O)c1", "activity change, negative = cytotoxicity": "6.46% (inactive)"}
{"smiles": "CCN(CC)C(=O)c1ccc(C2=CC3(CCNCC3)Oc3cccc(O)c32)cc1", "activity change, negative = cytotoxicity": "9.43% (inactive)"}
{"smiles": "CS(=O)(=O)c1ccc(C(=O)C2C(=O)CCCC2=O)c([N+](=O)[O-])c1", "activity change, negative = cytotoxicity": "2.68% [at 116 µM] (inactive)"}
{"smiles": "CN[C@@H](C)[C@H](O)c1ccccc1", "activity change, negative = cytotoxicity": "0.995% (inactive)"}
{"smiles": "COC(=O)c1cncn1C(C)c1ccccc1", "note": "(stereo unspecified)", "activity change, negative = cytotoxicity": "-4.56% (inactive)"}
{"smiles": "CC1=C(C(=O)O)N2C(=O)[C@@H](N)[C@H]2SC1", "activity change, negative = cytotoxicity": "6.02% [at 25.3 µM] (inactive)"}
{"smiles": "O=C(Oc1ccc([N+](=O)[O-])cc1)N1CCN(Cc2cccc(Oc3ccccc3)c2)CC1", "activity change, negative = cytotoxicity": "-1.21% (inactive)"}
{"smiles": "COC1=C[C@@H]2[C@@H]3Cc4ccc(OC)c(O)c4[C@]2(CCN3C)CC1=O", "activity change, negative = cytotoxicity": "-1.78% (inactive)"}
{"smiles": "O=C(O)CNC(=O)c1c(O)c2ccccc2n(Cc2ccccc2)c1=O", "activity change, negative = cytotoxicity": "6.32% (inactive)"}
{"smiles": "CC(O)CN1CCN(CC(=O)[O-])CCN(CC(=O)[O-])CCN(CC(=O)[O-])CC1.[Gd+3]", "note": "(stereo unspecified)", "activity change, negative = cytotoxicity": "0.668% (inactive)"}
{"smiles": "CN1CCN(c2ccc([N+](=O)[O-])c3no[n+]([O-])c23)CC1", "activity change, negative = cytotoxicity": "5.92% (inactive)"}
{"smiles": "O=C(O)COc1ccccc1", "activity change, negative = cytotoxicity": "-0.628% (inactive)"}
{"smiles": "C1CCC(NC2CCCCC2)CC1", "activity change, negative = cytotoxicity": "0.719% (inactive)"}
{"smiles": "O=C(N[C@H]1CN2CCC1CC2)c1ccc(Cl)cc1", "activity change, negative = cytotoxicity": "-0.418% (inactive)"}
{"smiles": "Cc1c(C(=O)Nc2cccc(C(F)(F)F)c2)cc(-c2ccccc2)n1CCCN1CCOCC1", "activity change, negative = cytotoxicity": "-1.67% (inactive)"}
{"smiles": "CC(=O)NCCc1c[nH]c2ccccc12", "activity change, negative = cytotoxicity": "1.43% (inactive)"}
{"smiles": "O=C(O)COc1nc(Cl)c(Cl)cc1Cl", "activity change, negative = cytotoxicity": "-5.66% [at 116 µM] (inactive)"}
{"smiles": "C=CC(=O)NCNC(=O)C=C", "activity change, negative = cytotoxicity": "-3.15% [at 116 µM] (inactive)"}
{"smiles": "O=C1C(I)=CC(=C(c2cc(I)c(O)c(I)c2)c2ccccc2C(=O)O)C=C1I", "activity change, negative = cytotoxicity": "3.88% (inactive)"}
{"smiles": "CCc1c(C(=O)C(N)=O)c2c(OCC(=O)O)cccc2n1Cc1ccccc1", "activity change, negative = cytotoxicity": "-7.5% (inactive)"}
{"smiles": "O=C1C=CC[C@@H]2[C@H]3CCCN4CCC[C@@H](CN12)[C@@H]34", "activity change, negative = cytotoxicity": "4.89% (inactive)"}
{"smiles": "O=C(Oc1ccc([N+](=O)[O-])cc1)N1CCC(C(O)(c2ccc3c(c2)OCO3)c2ccc3c(c2)OCO3)CC1", "activity change, negative = cytotoxicity": "1.88% (inactive)"}
{"smiles": "O=C(NCC1CCOCC1)c1cnc(Nc2ccc(Cl)cc2Cl)nc1C(F)(F)F", "activity change, negative = cytotoxicity": "-0.378% (inactive)"}
{"smiles": "Cc1ccccc1-n1c(Cn2ncc3c(N)ncnc32)nc2cccc(C)c2c1=O", "activity change, negative = cytotoxicity": "17.9% (inactive)"}
{"smiles": "O=C(O)c1cc(Oc2ccc(C(F)(F)F)cc2Cl)ccc1[N+](=O)[O-]", "activity change, negative = cytotoxicity": "-16.8% (inactive)"}
{"smiles": "Oc1ccc2c3c1O[C@H]1[C@@H](O)C=C[C@H]4[C@@H](C2)NCC[C@@]341", "activity change, negative = cytotoxicity": "-29.5% [at 116 µM] (inactive)"}
{"smiles": "CC(C)NCC(O)c1ccc([N+](=O)[O-])cc1", "note": "(stereo unspecified)", "activity change, negative = cytotoxicity": "3.81% (inactive)"}
{"smiles": "CC[N+]1(CCOC(=O)C(O)(c2ccccc2)c2ccccc2)CCCCC1", "activity change, negative = cytotoxicity": "-7.3% (inactive)"}
{"smiles": "CCOC(=O)Nc1ccc(NCc2ccc(F)cc2)cc1N", "activity change, negative = cytotoxicity": "11.7% (inactive)"}
{"smiles": "CCO/N=C(\\CC)C1=C(O)CC(c2c(C)cc(C)cc2C)CC1=O", "note": "(stereo unspecified)", "activity change, negative = cytotoxicity": "-10.1% [at 116 µM] (inactive)"}
{"smiles": "S=C(NC1CCCCC1)N1CCC(c2cnc[nH]2)CC1", "activity change, negative = cytotoxicity": "-2.18% (inactive)"}
{"smiles": "CC(=O)N(C)c1cccc(-c2ccnc3c(C(=O)c4cccs4)cnn23)c1", "activity change, negative = cytotoxicity": "-1.85% (inactive)"}
{"smiles": "O=S(=O)(O)C(F)(F)C(F)(F)C(F)(F)C(F)(F)C(F)(F)C(F)(F)C(F)(F)C(F)(F)F", "activity change, negative = cytotoxicity": "-11.2% [at 116 µM] (inactive)"}
{"smiles": "O=S(=O)(O)C(F)(F)C(F)(F)C(F)(F)C(F)(F)F", "activity change, negative = cytotoxicity": "8.25% [at 116 µM] (inactive)"}
